Results as given in PubChem BioAssay (NCI).
The panel holds about 83,000 compounds, 20% with a hit somewhere; the sample as a whole holds those more often.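 Cells were grown in 96-well plates and exposed to the test compound at a single concentration for 48 hours; results are reported as percent growth, with values below 10 considered active.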 A number with no mark means an inactive call. Active and inactive are the calls of the source.

Assays:
Test in all cases: NCI-60 one-dose screen, 48 h (100 = growth as untreated, 0 = no growth, -100 = all killed)
Details in all cases: 10 µM unless noted
HCT-15 colon = test system: HCT-15 colon
HT29 colon = test system: HT29 colon
SNB-75 CNS = test system: SNB-75 CNS
SNB-19 CNS = test system: SNB-19 CNS
U251 CNS = test system: U251 CNS
PC-3 prostate = test system: PC-3 prostate
SK-MEL-5 melanoma = test system: SK-MEL-5 melanoma
UACC-62 melanoma = test system: UACC-62 melanoma
LOX IMVI melanoma = test system: LOX IMVI melanoma
SK-MEL-28 melanoma = test system: SK-MEL-28 melanoma
SK-MEL-2 melanoma = test system: SK-MEL-2 melanoma
EKVX NSCLC = test system: EKVX NSCLC
SN12C renal = test system: SN12C renal
UO-31 renal = test system: UO-31 renal
TK-10 renal = test system: TK-10 renal
ACHN renal = test system: ACHN renal
CAKI-1 renal = test system: CAKI-1 renal
A498 renal = test system: A498 renal
CCRF-CEM leukemia = test system: CCRF-CEM leukemia
MOLT-4 leukemia = test system: MOLT-4 leukemia

| SMILES | growth (HCT-15 colon) | growth (HT29 colon) | growth (SNB-75 CNS) | growth (SNB-19 CNS) | growth (U251 CNS) | growth (PC-3 prostate) | growth (SK-MEL-5 melanoma) | growth (UACC-62 melanoma) | growth (LOX IMVI melanoma) | growth (SK-MEL-28 melanoma) | growth (SK-MEL-2 melanoma) | growth (EKVX NSCLC) | growth (SN12C renal) | growth (UO-31 renal) | growth (TK-10 renal) | growth (ACHN renal) | growth (CAKI-1 renal) | growth (A498 renal) | growth (CCRF-CEM leukemia) | growth (MOLT-4 leukemia) |
| --- | --- | --- | --- | --- | --- | --- | --- | --- | --- | --- | --- | --- | --- | --- | --- | --- | --- | --- | --- | --- |
| CC(C)(C)CC(C)(C)Nc1c(-c2ccc(-c3ccccc3)cc2)nc2cnccn12 | 84.5% | 30.5% | 88.7% | 94.3% | 59.7% | 65.4% | 101% | 75.9% | 97.2% | 100% | 72.2% | 92.7% | 98.7% | 68.8% | 86.6% | 100% | 76.1% | 75.9% | 72.9% | 62.5% |
| O=c1cc(-c2ccc(OCc3ccccc3)cc2)oc2c(I)c(OCc3ccccc3)cc(OCc3ccccc3)c12 | 104% | 105% | 79.7% | 104% | 90.1% | 94.7% | 85.1% | 90.3% | 101% | 107% | 113% | 109% | 101% | 80% | 96.5% | 98.5% | 84.2% | – | 97.8% | 113% |
| COc1cc(/C=C/c2nc(Nc3ccc(S(=O)(=O)Nc4cc(C)on4)cc3)c3ccccc3n2)ccc1O | 31.8% | 85.4% | 59.7% | 64.3% | 61.4% | 80.4% | 52.6% | 46.6% | 59.5% | 74% | 72% | 73.3% | 60.7% | 58% | 93% | 83.6% | 45% | 95.2% | 55.9% | 42.1% |
| CNCCNc1nc2ccccc2c2c(=O)c3cc(F)ccc3oc12 | 49.1% | 24.5% | 56.8% | 57.9% | 50.2% | 46.9% | 73.3% | 85% | 44.6% | 84.5% | 100% | 71.9% | 46.9% | 37.7% | 80.2% | 24% | 45% | – | 52.4% | 10.7% |
| COc1cc(C(=O)/C=C/c2c(C(F)(F)F)nc3ccccn23)cc(OC)c1OC | -44.2% (active) | -56.5% (active) | 1.22% (active) | 14.6% | -60.2% (active) | 7.45% (active) | -95.2% (active) | -75.6% (active) | -79.8% (active) | -65.2% (active) | -49.3% (active) | -0.4% (active) | 3.89% (active) | -71.1% (active) | 11.2% | -78.7% (active) | -25.5% (active) | 8.53% (active) | 5.58% (active) | 4.22% (active) |
| CCCCCCNC(=O)c1cc(NCc2cc(O)ccc2O)ccc1O | 34.6% | 91% | 45.7% | 99.7% | 67.3% | 42.6% | 90% | 56.3% | 67.7% | 101% | 95.5% | 66.6% | 56.3% | 34.4% | 68.6% | 57.1% | 56.3% | 99% | 5.38% (active) | 12.5% |
| C=C1C(=O)O[C@H]2[C@H]1CC/C(COC(=O)/C=C/C(=O)NCc1ccc(Cn3c(=O)sn(-c4ccccc4)c3=O)cc1)=C\CC[C@@]1(C)O[C@@H]21 | 32.9% | -46.6% (active) | 70.7% | 61.8% | 20.7% | 57.1% | -27.8% (active) | -80.8% (active) | -85.2% (active) | -40.1% (active) | -13.6% (active) | 52.3% | -43.7% (active) | 17.9% | -38.6% (active) | -47.3% (active) | 35.5% | 97.1% | -30.6% (active) | -27.7% (active) |
| CN(C)c1ccc(/C=N/NC(=O)COc2cc(=O)n(C)c3ccccc23)cc1 | 104% | 108% | 76.8% | 88.4% | 104% | 101% | 101% | 88.5% | 99.8% | 109% | 111% | 103% | 99.5% | 71.7% | 119% | 90.6% | 83.7% | 104% | 106% | 104% |
| CCCCCCCCN(CCCCCCCC)C(=N)c1ccnc2ccccc12 | -88.2% (active) | -87.1% (active) | -95.7% (active) | -70.8% (active) | -95.6% (active) | -88.7% (active) | -96.6% (active) | -74.5% (active) | -100% (active) | -86% (active) | -44.2% (active) | -63.4% (active) | -57.8% (active) | -89.1% (active) | -16.4% (active) | -89.3% (active) | -86.1% (active) | -95.7% (active) | -42.2% (active) | -41.4% (active) |
| COc1ccc(/C(C)=C(\c2ccc(Cl)cc2)c2ccc(OCCN(C)C)cc2)cc1F | 16.4% | 8.32% (active) | 75.4% | 80% | 46% | 51.2% | 55% | 42.3% | -44.6% (active) | 30.9% | 105% | 81.6% | 70.6% | 54.7% | 59.1% | 92% | 56.2% | 98.5% | 40.2% | 39.5% |
| COc1cccc(-c2nc3sccn3c2-c2ccnc(NCCNS(=O)(=O)c3c(Cl)cccc3Cl)c2)c1 | 47.3% | 47.3% | 42.8% | 77% | 70.1% | 41.2% | 26% | 28.6% | 58.6% | 90.4% | 74.6% | 55.6% | 60.5% | 24.1% | 68.5% | 44% | 36.3% | 48.6% | 31.1% | 33.7% |
| CCc1cc(Cc2cc(CC)cc(C(C)(C)C)c2O)c(O)c(C(C)(C)C)c1 | 13.8% | 23.3% | 42.1% | 20% | 16.3% | 15.1% | 6.03% (active) | 25.7% | 10.5% | 46% | 52.9% | 17.7% | 19.1% | 30.4% | 37.8% | 13.1% | 19.6% | 63.7% | 12.9% | 14.4% |
| CC(=O)Nc1ccc(C(=O)/C=C/c2ccccc2)cc1 | 77.3% | 44.6% | 75.9% | 80.5% | 76.3% | 84.3% | 91.5% | 90% | 61.8% | 93.4% | 78.2% | 95.2% | 77.2% | 51.8% | 82.1% | 94.6% | 88.2% | 74% | 95.1% | 81.6% |
| Oc1[nH]c2ccccc2c1/C=c1/cc2c(c(-c3ccc(F)cc3)n1)=Nc1ccccc1-2 | -18.1% (active) | -41.7% (active) | -2.31% (active) | 25.2% | -57.8% (active) | -14.8% (active) | -38.9% (active) | -56% (active) | -58.1% (active) | -47.3% (active) | -3.73% (active) | 38.2% | -0.749% (active) | -12.1% (active) | 16.3% | -43.4% (active) | 14.8% | -4.07% (active) | – | -15.6% (active) |
| Cc1c2c(cn1Cc1ccccc1)CCc1cn(C)nc1-2 | 95.1% | 98% | 95.9% | 105% | 97.2% | 71.4% | 53.5% | 70.4% | 85.2% | 104% | 114% | 73.2% | 87% | 68.6% | 107% | 80.3% | 58.8% | 97.5% | 74.4% | 69.7% |
| CS(=O)(=O)c1ccc(-c2nc3cc(Cl)ccc3n2CC(=O)NO)cc1 | 102% | 95.6% | 73.7% | 96.4% | 93.1% | 95.7% | 103% | 92.6% | 97.9% | 100% | 88.2% | 99.4% | 95% | 82.4% | 112% | 93.7% | 93.6% | 101% | 93.8% | 94.2% |
